Measured values from the supplement of paper PMC10646978.
± gives the standard deviation.

How the values were obtained:
Settings in all cases: modulator concentration 10 µM
[1] = test system: RAW-Dual (murine macrophage reporter line); experiment: NF-kB reporter (SEAP) activity fold change vs agonist alone; higher = enhanced NF-kB activity
Method in brief: (§1)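 In 384-well plates holding 50 000 RAW-Dual murine macrophage reporter cells per well, compound at 10 μM final was pre-incubated for 1 hour at 37 °C, after which a PRR agonist was added overnight. Supernatant SEAP read with QUANTI-Blue at 620 nm absorbance reported NF-κB, and Lucia luciferase read with QUANTI-Luc luminescence reported IRF. Fold change values come from dividing each reporter signal by the mean of agonist-only control wells on the same plate, averaged over replicate plates with propagated errors.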

[2] = test system: RAW-Dual (murine macrophage reporter line); experiment: IRF reporter (Lucia luciferase) activity fold change vs agonist alone; higher = enhanced IRF activity
Method in brief: as §1

[3] = test system: RAW-Dual (murine macrophage reporter line); experiment: viability score (confluency relative to resting cells, overnight) (fraction); higher = more viable, active = viable (0.7 or more)
Method in brief: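 RAW-Dual macrophages in 384-well plates were incubated overnight with compound, final concentration 10 μM. Confluency images from IncuCyte were processed in IncuCyte software into two masks covering all imaged wells. The viability score is each well's confluency relative to resting cells, and a compound met the cutoff when both masks exceeded 70% of resting cells.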

[4] = agonist: CpG ODN 1826 0.5 ug/mL

Structure (SMILES)	NF-kB reporter [1, 4]	NF-kB reporter ([1]; agonist: LPS 0.1 ug/mL)	NF-kB reporter ([1]; agonist: MPLA […])	IRF reporter ([2]; agonist: 3'3'-cGAMP 10 ug/mL)	IRF reporter ([2]; agonist: LPS 0.1 ug/mL)	IRF reporter ([2]; agonist: MPLA […])	viability score [3]
Nc1nc(NC2CC2)c2ncn([C@H]3C=C[C@@H](CO)C3)c2n1 [Prestw-1512]	1.12 ± 0.18	1.18 ± 0.11	1.02 ± 0.087	0.935 ± 0.031	1.01 ± 0.21	1.12 ± 0.19	0.974 (active)
CCOC(=O)C(=NNc1ccccc1[N+](=O)[O-])C(=O)CSc1ccc(C)cc1	0.697 ± 0.046	0.789 ± 0.049	0.919 ± 0.056	0.154 ± 0.0098	1.14 ± 0.083	1.14 ± 0.12	1 (active)
CC(=O)OC1(C(C)=O)CCC2C3CC(C)C4=CC(=O)CCC4(C)C3CCC21C (stereo unspecified)	1.65 ± 0.4	1.36 ± 0.11	1.29 ± 0.089	0.937 ± 0.045	1.1 ± 0.13	1.23 ± 0.14	0.984 (active)
O=C1OC(c2ccc3ccccc3c2)=NC1=Cc1ccc(Cl)c([N+](=O)[O-])c1	0.973 ± 0.079	1.07 ± 0.067	0.881 ± 0.053	0.976 ± 0.03	1.53 ± 0.14	1.16 ± 0.2	1.01 (active)
COc1ccc(NCN2C(=O)c3ccccc3C2=O)c(OC)c1	0.844 ± 0.066	0.972 ± 0.058	1.08 ± 0.1	0.911 ± 0.044	1.42 ± 0.084	1.61 ± 0.21	0.991 (active)
CC(C)C(=O)Nc1ccc([N+](=O)[O-])c(C(F)(F)F)c1	1.42 ± 0.3	1.06 ± 0.077	1.25 ± 0.2	0.762 ± 0.04	0.97 ± 0.11	1.04 ± 0.12	0.968 (active)
CN(C)Cc1ccc(S(=O)(=O)n2ccc(/C=C/C(=O)NO)c2)cc1	0.517 ± 0.028	0.946 ± 0.11	1.25 ± 0.12	1.3 ± 0.12	1.49 ± 0.18	1.6 ± 0.36	0.334 (inactive)
O=c1c(O)c(-c2ccccc2)oc2cc(O)ccc12	1.21 ± 0.34	1.37 ± 0.084	1.43 ± 0.15	0.764 ± 0.026	0.947 ± 0.12	0.789 ± 0.077	1 (active)
Cc1nc(C(=O)NCC(=O)O)c(O)c2ccc(Oc3ccccc3)cc12	0.856 ± 0.12	1.05 ± 0.39	0.94 ± 0.053	0.925 ± 0.04	1.09 ± 0.25	0.97 ± 0.28	0.996 (active)
O=c1ncnc2[nH][nH]cc1-2	0.832 ± 0.071	0.865 ± 0.043	1.13 ± 0.13	0.979 ± 0.059	1.17 ± 0.07	1.31 ± 0.15	1.02 (active)
Cc1ccc(C(=O)c2ccc(CC(=O)O)n2C)cc1	0.949 ± 0.071	1.01 ± 0.064	1.02 ± 0.048	0.995 ± 0.086	0.993 ± 0.1	1.02 ± 0.092	1 (active)
O=c1[nH]c(NN=Cc2c3ccccc3cc3ccccc23)nc2ccccc12	0.919 ± 0.085	1.03 ± 0.061	0.971 ± 0.066	0.935 ± 0.048	1.82 ± 0.16	1.23 ± 0.19	0.999 (active)
Cc1cc(OCC(=O)Nc2ccccc2-c2ccccc2)ccc1Br	0.776 ± 0.073	0.888 ± 0.06	0.972 ± 0.099	1.03 ± 0.048	1.47 ± 0.087	1.55 ± 0.13	0.997 (active)
